Several values for one entry are separate records, joined by “and”; a condition that tells them apart may be missing. Identical values can stand only once. Inconclusive results are not listed. A structure can be active in one record and inactive in another. Activity calls are given as the source filed them. The calls were made as follows, unless noted: active = hit-call score of the fitted dose curve at least 0.9, where 1 is the maximum; inactive = score below 0.9.
Tests used:
[1] = APR_HepG2_CellCycleArrest_1hr: Apredica 1-hour HepG2 Assay for Cell Cycle Arrest (AID 2282666); settings: high-content imaging, actives raise or lower the signal
In short: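 Cell cycle arrest scored from nuclear DNA content (Hoechst 33342) using high-content imaging of fixed HepG2 cells after 1 h treatment across 0.39–200 uM, in duplicate. Gain or loss fitted relative to 0.5% DMSO.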

[2] = APR_HepG2_CellLoss_1hr: Apredica 1-hour HepG2 Assay for Cell Loss (AID 2282668); settings: high-content imaging;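 also: curves fitted both ways against DMSO so gain or loss of cells counts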
In short: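 Cell number comes from high-content imaging of Hoechst-labelled nuclei in fixed HepG2 cells. Cells were exposed for 1 h to ten concentrations from 0.39 to 200 uM in 0.5% DMSO. Gain or loss was fitted against DMSO controls.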

[3] = APR_HepG2_MicrotubuleCSK_1hr: Apredica 1-hour HepG2 Assay for Microtubule CSK Stabilty (AID 2282669); settings: HepG2 microtubule cytoskeleton imaging, actives raise or lower the signal
In short: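 Alpha-tubulin immunofluorescence, imaged by automated high-content microscopy with Hoechst nuclear segmentation, measured cytoskeletal change after 1 h dosing of HepG2 at 0.39–200 uM in 0.5% DMSO. Activity fitted in both directions relative to DMSO.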

[4] = APR_HepG2_NuclearSize_1hr: Apredica 1-hour HepG2 Assay for Nuclear Size (AID 2282670); settings: high-content imaging, actives raise or lower the signal
In short: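 Nuclear size measured by high-content imaging of Hoechst 33342 nuclear stain after formaldehyde fixation; human HepG2 line exposed 1 hr to compounds at 0.39–200 uM in 0.5% DMSO, with bidirectional curve fitting relative to DMSO.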

[5] = APR_HepG2_MitoticArrest_1hr: Apredica 1-hour HepG2 Assay for Mitotic Arrest (AID 2282672); settings: high-content imaging, actives raise or lower the signal
In short: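 Ten-point concentration series (0.39 to 200 uM, duplicates, 0.5% v/v DMSO) applied to human HepG2 liver cells for 1 hr. High-content imaging of phospho-histone H3 and Hoechst-stained nuclei after fixation and permeabilization; DMSO-normalised bidirectional fit.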

[6] = APR_HepG2_P-H2AX_1hr: Apredica 1-hour HepG2 Assay for H2AX Phosphorylation (AID 2282673); settings: high-content imaging, actives raise or lower the signal
In short: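 Phospho-H2A.x immunofluorescence (1:200, FITC secondary) plus Hoechst nuclear stain, quantified by high-content imaging in HepG2 after 1 hr compound exposure. Ten concentrations, 0.39 to 200 uM, in duplicate with 0.5% DMSO; fit both directions against DMSO.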

[7] = APR_HepG2_MitoMass_1hr: Apredica 1-hour HepG2 Assay for Mitochondrial Mass (AID 2282674); settings: high-content imaging, actives raise or lower the signal
In short: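 Mitochondrial mass is taken from MitoTracker Red CMXRos (250 nM, 30 min, pre-fixation) fluorescence imaged at 20x in HepG2 cells. Exposure lasted 1 hr across ten concentrations, 0.39 to 200 uM, 0.5% DMSO; DMSO baseline, bidirectional fitting.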

[8] = APR_HepG2_MitoMembPot_1hr: Apredica 1-hour HepG2 Assay for Mitochondrial Membrane Potential (AID 2282675); settings: imaging, actives raise or lower the signal
In short: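 Mitochondrial membrane potential read as MitoTracker Red CMXRos intensity by automated imaging of fixed HepG2 cells. Dye at 250 nM for 30 min pre-fixation; compounds 0.39 to 200 uM for 1 hour, duplicate wells, 0.5% DMSO.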

[9] = APR_HepG2_CellCycleArrest_24hr: Apredica 24-hour HepG2 Assay for Cell Cycle Arrest (AID 2282905); settings: imaging, actives raise or lower the signal;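 also: cell cycle arrest scored as ratio of 2N to 4N nuclear DNA content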
In short: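 Readout: Hoechst 33342 nuclear DNA content by high-content fluorescent imaging, six images/well, 20x. Human HepG2 liver cells, 24 hr compound exposure, 0.39–200 uM, final DMSO 0.5% v/v. Gain or loss fitted relative to DMSO baseline.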

[10] = APR_HepG2_StressKinase_1hr: Apredica 1-hour HepG2 Assay for Stress Kinase (AID 2282906); settings: HepG2 stress kinase (phospho-c-Jun) imaging, actives raise or lower the signal
In short: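 High-content imaging of phospho-c-Jun immunostaining (with Hoechst nuclear identification) after a 1 h exposure of HepG2 cells to 10 concentrations from 0.39 to 200 uM, final DMSO 0.5%. Fitted bidirectionally against DMSO.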

[11] = APR_HepG2_NuclearSize_24hr: Apredica 24-hour HepG2 Assay for Nuclear Size (AID 2282907); settings: high-content imaging, actives raise or lower the signal
In short: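 Read-out: nuclear diameter from Hoechst 33342 (2 ug/mL) imaging of fixed HepG2 cells, 20x, six fields/well. Compounds ran at 0.39–200 uM for 24 hr, 0.5% DMSO final. Gain or loss was fitted bidirectionally relative to the DMSO baseline.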

[12] = APR_HepG2_CellLoss_24hr: Apredica 24-hour HepG2 Assay for Cell Loss (AID 2282908); settings: high-content imaging;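 as to AC50: fit in both directions so a hit may be cell loss or gain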
In short: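 Read-out: Hoechst 33342-stained nuclei counted by automated fluorescence imaging after formaldehyde fixation and Triton permeabilization. Ten concentrations, 0.39 to 200 uM, duplicate wells, 0.5% DMSO final. Gain or loss of signal fitted relative to DMSO baseline.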

[13] = APR_HepG2_MicrotubuleCSK_24hr: Apredica 24-hour HepG2 Assay for Microtubule CSK Stabilty (AID 2282909); settings: HepG2 microtubule cytoskeleton imaging, actives raise or lower the signal
In short: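 Read-out: alpha-tubulin immunofluorescence intensity by automated high-content imaging of fixed HepG2 cells after 24 h compound treatment. Ten concentrations, 0.39 to 200 uM, in duplicate; DMSO 0.5% v/v. Taxol positive control; DMSO-normalized bidirectional curve fitting.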

[14] = APR_HepG2_MitoticArrest_24hr: Apredica 24-hour HepG2 Assay for Mitotic Arrest (AID 2282910); settings: high-content imaging, actives raise or lower the signal
In short: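 Treatment lasted 24 hr in the human HepG2 line at 0.39–200 uM, solvent held at 0.5% DMSO. Fixed cells were stained with Hoechst 33342 and anti-phospho-histone H3, imaged at 20x, and analysed by gain- or loss-of-signal fitting against DMSO.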

[15] = APR_HepG2_MitoMembPot_24hr: Apredica 24-hour HepG2 Assay for Mitochondrial Membrane Potential (AID 2282911); settings: imaging, actives raise or lower the signal
In short: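 Mitochondrial membrane potential imaged via MitoTracker Red CMXRos (250 nM, 30 min pre-fixation) in fixed HepG2 cells with Hoechst nuclear identification. Ten concentrations 0.39–200 uM, 24 h treatment, 0.5% DMSO; CCCP as positive control.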

[16] = APR_HepG2_MitoMass_24hr: Apredica 24-hour HepG2 Assay for Mitochondrial Mass (AID 2282912); settings: high-content imaging, actives raise or lower the signal
In short: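 HepG2, 24 hr dosing, 10 concentrations 0.39–200 uM in duplicate, DMSO 0.5% final. MitoTracker Red CMXRos 250 nM, 30 min pre-fix; 3.7% formaldehyde fix. Imaging-based fluorescence intensity; gain/loss fit vs DMSO baseline.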

[17] = APR_HepG2_CellCycleArrest_72hr: Apredica 72-hour HepG2 Assay for Cell Cycle Arrest (AID 2282914); settings: high-content imaging, actives raise or lower the signal
In short: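 Read-out: nuclear DNA content from Hoechst 33342 high-content imaging (20x, six fields/well) after 3.7% formaldehyde fixation, fitted bidirectionally against DMSO. Treatment was 72 h in HepG2, ten concentrations 0.39–200 uM, duplicate, 0.5% DMSO.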

[18] = APR_HepG2_CellLoss_72hr: Apredica 72-hour HepG2 Assay for Cell Loss (AID 2282915); settings: high-content imaging
In short: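 HepG2 cells were exposed for 72 hr to compounds at 0.39–200 uM (ten concentrations, duplicate) in 0.5% v/v final DMSO. Nuclei were stained with Hoechst 33342 after 3.7% formaldehyde fixation, imaged at 20x, and counted; fits bidirectional versus DMSO.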

[19] = ACEA_ER_80hr: ACEA Biosciences xCELLigence Real-Time Cell Analysis on Estrogen Receptor Agonism for Proliferation (AID 2282667; active = hit-call score of the fitted dose curve at least 0.9, where 1 is the maximum); settings: T47D proliferation, impedance (xCELLigence), 80 h
In short: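 Real-time impedance growth kinetics of human T-47D breast cells read 80 h after dosing, gain-of-signal fitted relative to DMSO. Compounds: 1:4 serial series, top final concentration 100 uM, n = 2.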

[20] = APR_HepG2_p53Act_24hr: Apredica 24-hour HepG2 Assay for p53 Activation (AID 2282913); settings: high-content imaging, actives raise or lower the signal;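 also: p53 protein immunofluorescence averaged per cell in HepG2 with Hoechst nuclei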
In short: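 Fluorescence imaging of formaldehyde-fixed HepG2 cells labelled for p53 and with Hoechst, 24 h after dosing (0.39–200 uM, duplicate wells, 0.5% v/v DMSO). Signal fitted in both directions relative to DMSO.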

Measured: AC50

Cc1ccccc1CO[C@@H]1C[C@@]2(C(C)C)CC[C@]1(C)O2
active: [9] 79.8 µM
not listed: [19] | [20]
inactive: all other assays above

CC(C)C(=O)OCC(C)(C)C(OC(=O)C(C)C)C(C)C (stereo not drawn)
inactive: [19] | [9] | [11] | [12] | [13] | [14] | [15] | [16] | [20] | [17] | [18]

CCNc1nc(NC(C)C)nc(SC)n1
not listed: [19] | [20]
inactive: all other assays above

c1ccc(-c2ccccc2)cc1
inactive: [19] | [9] | [11] | [12] | [13] | [14] | [15] | [16] | [20] | [17] | [18]

Clc1ccc(C(c2ccccc2Cl)C(Cl)(Cl)Cl)cc1 (stereo not drawn)
active: [19] 393 nM and 193 nM | [9] 52.2 µM | [12] 70.5 µM | [13] 74.4 µM | [14] 69.4 µM | [16] 65.7 µM | [20] 75.5 µM | [17] 24.6 µM | [18] 70.6 µM
inactive: [19] | [11] | [15]

Nn1cnnc1
active: [19] 60.3 µM
inactive: [9] | [11] | [12] | [13] | [14] | [15] | [16] | [20] | [17] | [18]

NS(=O)(=O)C(F)(F)C(F)(F)C(F)(F)C(F)(F)C(F)(F)C(F)(F)C(F)(F)C(F)(F)F
inactive: [19] | [11] | [13] | [14] | [16]
active: [9] 62.5 µM | [12] 93.4 µM | [15] 72.5 µM | [20] 101 µM | [17] 46.1 µM | [18] 63.4 µM

c1cc2ccc3cccc4ccc(c1)c2c34
active: [15] 92.1 µM
inactive: [19] | [9] | [11] | [12] | [13] | [14] | [16] | [20] | [17] | [18]

COc1ccc(O)c(C(C)(C)C)c1
active: [19] 1.95 µM
inactive: [9] | [11] | [12] | [13] | [14] | [15] | [16] | [20] | [17] | [18]

CC(c1ccc(O)cc1)(c1ccc(O)cc1)c1ccc(O)cc1
active: [19] 1.54 µM | [12] 113 µM | [14] 107 µM | [15] 29.5 µM | [16] 109 µM | [20] 104 µM | [18] 115 µM
inactive: [9] | [11] | [13] | [17]

CCC(C)(CC)c1cc(NC(=O)c2c(OC)cccc2OC)on1
active: [18] 66.4 µM
not listed: [19] | [20]
inactive: all other assays above

Cc1cccc([N+](=O)[O-])c1
inactive: [19] | [9] | [11] | [12] | [13] | [14] | [15] | [16] | [20] | [17] | [18]

N#Cc1ccc(N(CC(N)=O)CC(F)(F)F)cc1C(F)(F)F
inactive: [19] | [9] | [11] | [12] | [13] | [14] | [15] | [16] | [20] | [17] | [18]

CN(C)c1nc(=O)n(C2CCCCC2)c(=O)n1C
not listed: [19] | [20]
inactive: all other assays above

From PubChem BioAssay (EPA / NIEHS)
